Measured values as given in PubChem BioAssay (NCI).
Compounds without any hit were thinned out: in the full panel of roughly 83,000, 20% have a hit.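 Assay: single dose, 48 h. Readout: percent growth (0 = no net growth; negative = cell death). Active: <10.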 The source made the active and inactive calls.

Tests used:
Experiment in all cases: NCI-60 one-dose screen, 48 h (100 = growth as untreated, 0 = no growth, -100 = all killed)
Conditions in all cases: 10 µM unless noted
NCI-H23 lung = test system: NCI-H23 lung
NCI-H226 lung = test system: NCI-H226 lung
NCI-H322M lung = test system: NCI-H322M lung
HOP-92 NSCLC = test system: HOP-92 NSCLC
NCI-H522 lung = test system: NCI-H522 lung
A549/ATCC NSCLC = test system: A549/ATCC NSCLC
786-0 renal = test system: 786-0 renal
COLO 205 colon = test system: COLO 205 colon
DU-145 prostate = test system: DU-145 prostate
K-562 leukemia = test system: K-562 leukemia
MALME-3M melanoma = test system: MALME-3M melanoma
MDA-MB-231 breast = test system: MDA-MB-231 breast
RXF 393 renal = test system: RXF 393 renal
SF-268 CNS = test system: SF-268 CNS
SF-295 CNS = test system: SF-295 CNS
SF-539 CNS = test system: SF-539 CNS
UACC-257 melanoma = test system: UACC-257 melanoma
M14 melanoma = test system: M14 melanoma
NCI-H460 lung = test system: NCI-H460 lung
HOP-62 NSCLC = test system: HOP-62 NSCLC

Measured: growth

COc1ccc(/C=C2\c3cc(OC)c(OC)c(OC)c3CC[C@@H]2O)cc1F
inactive: NCI-H23 lung 37.3% | NCI-H226 lung 58.1% | NCI-H322M lung 66.3% | HOP-92 NSCLC 38.2% | A549/ATCC NSCLC 16.7% | 786-0 renal 34.7% | DU-145 prostate 19.5% | K-562 leukemia 13.4% | MALME-3M melanoma 70.2% | MDA-MB-231 breast 28.8% | SF-268 CNS 53.9% | SF-295 CNS 17% | UACC-257 melanoma 39%
active: NCI-H522 lung -32.5% | COLO 205 colon 2.26% | RXF 393 renal 8.31% | SF-539 CNS 1.44% | M14 melanoma 5.42%

COC(=O)c1c2c(c(C)[n+]([O-])c1C)C(=O)C(NCc1ccccc1)=CC2=O
inactive: NCI-H226 lung 73.3% | NCI-H460 lung 11% | HOP-92 NSCLC 71.1% | NCI-H522 lung 28.8% | A549/ATCC NSCLC 13.7% | 786-0 renal 60% | DU-145 prostate 42.4% | K-562 leukemia 24.4% | MDA-MB-231 breast 10.6% | SF-268 CNS 28.3% | SF-295 CNS 43.5%
active: NCI-H23 lung 9.17% | NCI-H322M lung 7.15% | COLO 205 colon -9.35% | MALME-3M melanoma -77.8% | RXF 393 renal 3% | SF-539 CNS 8.86% | UACC-257 melanoma -22% | M14 melanoma 9.18%

Cc1cc(=O)n(C(=S)Nc2ccc(Cl)cc2)c2cc(O)ccc12
inactive: NCI-H23 lung 85.6% | NCI-H226 lung 80.5% | NCI-H322M lung 97.7% | NCI-H460 lung 110% | HOP-92 NSCLC 84.6% | NCI-H522 lung 94.9% | A549/ATCC NSCLC 106% | 786-0 renal 109% | COLO 205 colon 103% | DU-145 prostate 109% | K-562 leukemia 113% | MALME-3M melanoma 91.5% | MDA-MB-231 breast 92.4% | RXF 393 renal 99.7% | SF-268 CNS 102% | SF-295 CNS 99.8% | SF-539 CNS 101% | UACC-257 melanoma 110% | M14 melanoma 108%

CCOC(=O)C#Cc1c(C(=O)OCC)nnn1[C@@H]1O[C@H](COC)[C@@H](OC)[C@H]1OC
active: NCI-H522 lung -58.7% | COLO 205 colon -54.7% | K-562 leukemia 9.33%
inactive: NCI-H23 lung 101% | NCI-H226 lung 82.6% | NCI-H322M lung 92.9% | HOP-62 NSCLC 97.8% | HOP-92 NSCLC 68.5% | A549/ATCC NSCLC 95.9% | 786-0 renal 84.2% | DU-145 prostate 92.6% | MALME-3M melanoma 25.8% | MDA-MB-231 breast 107% | RXF 393 renal 14% | SF-268 CNS 106% | SF-295 CNS 95.1% | SF-539 CNS 84.7% | UACC-257 melanoma 59.3% | M14 melanoma 61.8%

CCCCCc1ccc(S(=O)(=O)Nc2ccc3nc(N)oc3c2)cc1
inactive: NCI-H23 lung 40.2% | NCI-H226 lung 46.3% | NCI-H322M lung 96.9% | NCI-H460 lung 60.8% | HOP-92 NSCLC 19.5% | A549/ATCC NSCLC 53.2% | 786-0 renal 72.4% | COLO 205 colon 72.4% | DU-145 prostate 74.2% | K-562 leukemia 27.9% | MALME-3M melanoma 89.8% | MDA-MB-231 breast 64.3% | RXF 393 renal 77.4% | SF-268 CNS 51.1% | SF-295 CNS 30.8% | SF-539 CNS 71.3% | UACC-257 melanoma 34.4% | M14 melanoma 73.1%

ClCCn1cnc2c(SCc3ccccc3)ncnc21
inactive: NCI-H23 lung 72.4% | NCI-H226 lung 65.4% | NCI-H322M lung 75.3% | HOP-92 NSCLC 63.7% | NCI-H522 lung 65.8% | A549/ATCC NSCLC 40% | 786-0 renal 64.8% | COLO 205 colon 52.4% | DU-145 prostate 63.3% | K-562 leukemia 40.8% | MALME-3M melanoma 57.6% | MDA-MB-231 breast 75.6% | RXF 393 renal 87.8% | SF-268 CNS 67.1% | SF-295 CNS 37.6% | SF-539 CNS 37.3% | UACC-257 melanoma 62.4% | M14 melanoma 71.7%

CC(O)Cc1c[nH]c(=O)[nH]c1=O (centres undefined)
inactive: NCI-H23 lung 102% | NCI-H226 lung 109% | NCI-H322M lung 132% | HOP-92 NSCLC 111% | NCI-H522 lung 110% | A549/ATCC NSCLC 93.7% | 786-0 renal 109% | DU-145 prostate 97.9% | K-562 leukemia 126% | MALME-3M melanoma 142% | MDA-MB-231 breast 112% | RXF 393 renal 192% | SF-268 CNS 90% | SF-295 CNS 112% | SF-539 CNS 110% | UACC-257 melanoma 92.7% | M14 melanoma 102%
active: HOP-62 NSCLC -56.4% | COLO 205 colon -66.5%

O=C(Oc1ccc2c(c1)sc1nc(-c3ccccc3)[nH]c(=O)c12)C(F)(F)F
active: M14 melanoma 4.5%
inactive: NCI-H23 lung 52.8% | NCI-H226 lung 58.3% | NCI-H322M lung 56.3% | NCI-H460 lung 13% | HOP-92 NSCLC 54.1% | NCI-H522 lung 25.1% | A549/ATCC NSCLC 28.3% | 786-0 renal 51% | COLO 205 colon 88.3% | DU-145 prostate 44.2% | K-562 leukemia 15.3% | MALME-3M melanoma 33.3% | MDA-MB-231 breast 61.4% | RXF 393 renal 43.8% | SF-268 CNS 44% | SF-295 CNS 51.9% | SF-539 CNS 27.9% | UACC-257 melanoma 49.1%
